What all share (assay): NCI-60 one-dose screen, 48 h (100 = growth as untreated, 0 = no growth, -100 = all killed)
Holding throughout (conditions): 10 µM unless noted

Assay [1] concerns NCI-H23 lung.
Assay [2] deals with NCI-H226 lung.
Assay [3] has as its system NCI-H322M lung.
Assay [4] has as its system HOP-62 NSCLC.
Assay [5] deals with NCI-H460 lung.
The test system of assay [6] is HOP-92 NSCLC.
Assay [7] relates to A549/ATCC NSCLC.
The subject of assay [8] is 786-0 renal.
Assay [9] relates to COLO 205 colon.
Assay [10] deals with NCI-H522 lung.

Several values for one entry are separate records, joined by “and”; a condition that tells them apart may be missing. Identical values can stand only once. About 83,000 compounds went through this panel and 20% of them were active in at least one assay; those are over-represented in the sample as a whole.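 Treatment: one concentration, 48 hours, 96-well format. Scoring: percent growth, with anything below 10 considered active.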 Activity calls are given as the source filed them.

With `COc1ccc(Cn2c(NCCN=C(N)N)nc(=O)n(Cc3ccc(F)cc3)c2=O)cc1`, the growth in [1] is 102% (inactive) and 89.5% (inactive); in assay [2], 97.3% (inactive) and 95.3% (inactive); in assay [3] it was 83% (inactive) and 90.7% (inactive); in [4] it was 71.6% (inactive) and 85.7% (inactive); in [5], 106% (inactive) and 104% (inactive); in assay [6] it was 82.8% (inactive). Further, the growth in assay [7] is 108% (inactive) and 107% (inactive); in [8], 98.5% (inactive) and 103% (inactive); in [9], 105% (inactive) and 97.8% (inactive).
In the case of `CCOC(=O)Nc1ccc2c(c1)/C(=N\NC(N)=S)c1ccccc1-2`, the growth in assay [1] is 44.3% (inactive) and 62.6% (inactive); in assay [2] it was 76% (inactive) and 81.1% (inactive); in [3] it was 83.8% (inactive) and 94.9% (inactive); in assay [4], 74.7% (inactive) and 77.6% (inactive); in assay [6], 71.1% (inactive); in [10] it was 76.9% (inactive). Moreover, the growth in assay [7] is 60% (inactive) and 57.6% (inactive); in assay [8], 28% (inactive) and 53.7% (inactive); in assay [9], 63.3% (inactive) and 88.3% (inactive).
Regarding `Nc1ccc2[nH]c(-c3ccccc3)cc(=O)c2c1`, the growth in [1] is 98.3% (inactive); in assay [2], 101% (inactive); in assay [3], 97.5% (inactive); in assay [4], 96.8% (inactive); in [5], 97.4% (inactive); in assay [10], 71.3% (inactive). The growth in assay [7] is 102% (inactive); in assay [8] it was 96.6% (inactive).
On to `O=CC(O)C(O)C(O)CO` (centres undefined), for which the growth was 13.3% (inactive) and 100% (inactive) in [1]; 93.9% (inactive) and 101% (inactive) in assay [2]; 101% (inactive) and 96.6% (inactive) in assay [3]; 114% (inactive) and 97.6% (inactive) in assay [4]; 119% (inactive) in assay [6]; 33.4% (inactive) in assay [10]. For the same compound, the growth in assay [7] is 102% (inactive); in assay [8], 104% (inactive) and 97.6% (inactive); in [9], 97.7% (inactive) and 106% (inactive).
As to `Oc1c(CN2CCCCC2)ccc2cccnc12`, the growth is 79% (inactive) and 80.2% (inactive) in assay [1]; 63.8% (inactive) and 33.7% (inactive) in assay [2]; 36.5% (inactive) and 32.4% (inactive) in assay [3]; 52.1% (inactive) and 41.1% (inactive) in [4]; 21.1% (inactive) and 10.5% (inactive) in assay [5]; -3.86% (active) and 16.2% (inactive) in assay [10]. Besides, the growth in [7] is 43.6% (inactive) and 36% (inactive); in [8] it was 11% (inactive) and 42.4% (inactive); in assay [9], 66.7% (inactive) and 80.4% (inactive).
Take `CCCCCn1sc(=O)n(Cc2ccc(CNC(=O)C(C)c3ccc(CC(C)C)cc3)cc2)c1=O` (centres undefined): the growth in assay [1] was 102% (inactive) and -73.4% (active); in assay [2], 94.3% (inactive) and 37.3% (inactive); in [3], 99.5% (inactive) and 67.6% (inactive); in [4] it was 99.1% (inactive) and -43.2% (active); in assay [6] it was 73.6% (inactive) and -66.2% (active); in assay [10] it was 85.4% (inactive) and -59.6% (active). In addition, the growth in assay [7] was 97.4% (inactive) and -19.1% (active); in assay [8] it was 95.8% (inactive) and -86.5% (active); in assay [9], 122% (inactive) and -57.5% (active).
On to `CCCCCN(CCCCC)CC(O)c1cc2c(c3ccccc13)CCCC2` (centres undefined), for which the growth in [1] was 31.5% (inactive) and 40.8% (inactive); in assay [2], 69.8% (inactive) and 53.2% (inactive); in assay [3], 71.3% (inactive) and 38.5% (inactive); in [4] it was 36.2% (inactive) and 75.6% (inactive); in assay [6] it was -14.4% (active); in assay [7], 71.1% (inactive) and 59.9% (inactive). Also, the growth was 39.1% (inactive) and 27.2% (inactive) in assay [8]; 40.7% (inactive) in assay [9].
As for `CCN(CC)CCOc1ccc(/C=N/Nc2nc3c([nH]2)c(=O)n(C)c(=O)n3C)cc1`, the growth was 89.8% (inactive) and 103% (inactive) in assay [1]; 102% (inactive) and 101% (inactive) in assay [2]; 109% (inactive) and 94.1% (inactive) in assay [3]; 103% (inactive) and 108% (inactive) in assay [4]; 94.6% (inactive) in assay [6]; 84.8% (inactive) and 93.3% (inactive) in [10]. In addition, the growth in [7] is 104% (inactive) and 110% (inactive); in [8], 91.7% (inactive) and 107% (inactive); in assay [9], 112% (inactive) and 111% (inactive).
On to `Nc1ncnc2c1ncn2C1CC(O)C(CO)O1` (centres undefined), for which the growth in assay [1] is 106% (inactive) and 112% (inactive); in assay [2] it was 101% (inactive) and 105% (inactive); in [3], 155% (inactive) and 112% (inactive); in assay [4], 109% (inactive) and 105% (inactive); in [5] it was 102% (inactive) and 124% (inactive); in assay [10], 142% (inactive) and 100% (inactive). Also, the growth is 101% (inactive) in [7]; 101% (inactive) and 105% (inactive) in assay [8]; 116% (inactive) and 107% (inactive) in assay [9].
